Records with an inconclusive call do not appear. Active and inactive are the calls of the source. The call rests on the fitted dose curve; in most records, active means well fitted inhibition curve with a large enough effect; inconclusive means small, poorly fitted or top-dose-only effect; inactive means flat fitted curve, though single readings scatter.
Potency means the concentration at half of the fitted maximal effect.

One assay relates to CP201. Kind of assay: qHTS profiling for inhibitors of Plasmodium falciparum proliferation (AID 504749). Further: nearly all actives have a fitted effect of over 60% in size.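 On activity, negative = inhibition: 0% = DMSO vehicle and full inhibition = artemisinin control.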 Particulars: P. falciparum in erythrocytes, SYBR Green DNA, 72 h; series mostly up to 28.7 µM; activity, negative = inhibition: at the top concentration. In outline:
(§1)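 P. falciparum-infected erythrocytes (0.3% parasitemia, 2.5% hematocrit final) were exposed to compounds for 72 h at 37 C in 5% CO2, then lysed with SYBR Green buffer overnight at room temperature; parasite DNA fluorescence was normalized to artemisinin and DMSO controls.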
A general note: In qHTS, concentration-response curves come from the screen itself.
As for `O=NN(CCCl)C(=O)NC1CCCCC1`, the “activity, negative = inhibition” value is -2.69% (inactive). On to `Cc1nnc(NS(=O)(=O)c2ccc(N)cc2)s1`, for which the “activity, negative = inhibition” value is 1.62% (inactive). Still for that read-out and setting: the result for `Cc1ncc([N+](=O)[O-])n1CCO` reads -0.15% (inactive); that for `CCOCC(O)COc1ccc(NC(=O)CC[S+](C)C)cc1` (configuration not stated), -0.175% (inactive). The same measure, in the same setting: the result for `S=P(N1CC1)(N1CC1)N1CC1` reads 1.24% (inactive); that for `COc1cnc(NS(=O)(=O)c2ccc(N)cc2)nc1`, -0.114% [at 12.8 µM] (inactive).

With `CC[C@H](C)C(=O)O[C@H]1C[C@@H](C)C=C2C=C[C@H](C)[C@H](CC[C@@H]3C[C@@H](O)CC(=O)O3)[C@H]21`, the “activity, negative = inhibition” value was -3.5% (inactive).

`CCCc1cc(C(N)=S)ccn1`: the “activity, negative = inhibition” value was -3.79% (inactive).

The subject of a further assay is CP203. The description is as above. The conditions noted are these: P. falciparum in erythrocytes, SYBR Green DNA, 72 h; series mostly up to 28.7 µM; activity, negative = inhibition: at the top concentration. In outline:
as §1
Turning to `CC(C)OC(=O)C(C(=O)OC(C)C)=C1SC=CS1`, the “activity, negative = inhibition” value was -0.679% (inactive). Same read-out and setting: as for `NC(=O)c1cccnc1`, the figure is -0.454% (inactive); as for `Cc1ccnc2c1NC(=O)c1cccnc1N2C1CC1`, 6.74% (inactive). `O=P(O)(O)C(O)(Cc1cccnc1)P(=O)(O)O`: the “activity, negative = inhibition” value was -9.19% (inactive).

Turning to `CCc1c2c(nc3ccc(OC(=O)N4CCC(N5CCCCC5)CC4)cc13)-c1cc3c(c(=O)n1C2)COC(=O)[C@]3(O)CC`, the “activity, negative = inhibition” value was 0.174% (inactive). Same read-out and setting: as for `C#CCN[C@@H]1CCc2ccccc21`, the figure is -1.36% (inactive); as for `CNS(=O)(=O)Cc1ccc2[nH]cc(CCN(C)C)c2c1`, -10.5% (inactive). The same measure, in the same setting: the result for `Cc1noc(NS(=O)(=O)c2ccc(N)cc2)c1C` reads 0.387% (inactive); that for `CCCN[C@H]1CCc2nc(N)sc2C1`, -5.62% (inactive); that for `CN1CCN(c2c(F)cc3c(=O)c(C(=O)O)cn4c3c2OCN4C)CC1`, 4.98% (inactive). As to `COc1cc(NCc2ccc3nc(N)nc(N)c3c2C)cc(OC)c1OC`, the Potency was 4.78 µM (active). For `Cc1cccc(Nc2ccncc2S(=O)(=O)NC(=O)NC(C)C)c1`, the “activity, negative = inhibition” value was 6.33% [at 12.8 µM] (inactive). The same measure, in the same setting: as for `CC1=NN(c2ccccc2)C(=O)C1`, the figure is -4.19% (inactive); as for `NCCCC(O)(P(=O)(O)O)P(=O)(O)O`, 7.51% (inactive); as for `COc1ccc(C(=O)CC(=O)c2ccc(C(C)(C)C)cc2)cc1`, 1.36% (inactive). Still for that read-out and setting: as for `Cn1nnc2c(C(N)=O)ncn2c1=O`, the figure is 0.256% (inactive); as for `O=NN(CCCl)C(=O)NC1CCCCC1`, -0.0976% (inactive). On the same count and under the same terms, the result for `Cc1nnc(NS(=O)(=O)c2ccc(N)cc2)s1` reads 0.947% (inactive). In the case of `Cc1ncc([N+](=O)[O-])n1CCO`, the “activity, negative = inhibition” value is -0.822% (inactive).

In the case of `CCOCC(O)COc1ccc(NC(=O)CC[S+](C)C)cc1` (configuration not stated), the “activity, negative = inhibition” value was -1.8% (inactive). As to `S=P(N1CC1)(N1CC1)N1CC1`, the “activity, negative = inhibition” value was 1.02% (inactive).

As to `COc1cnc(NS(=O)(=O)c2ccc(N)cc2)nc1`, the “activity, negative = inhibition” value was 0.399% [at 12.8 µM] (inactive).

For `CC[C@H](C)C(=O)O[C@H]1C[C@@H](C)C=C2C=C[C@H](C)[C@H](CC[C@@H]3C[C@@H](O)CC(=O)O3)[C@H]21`, the “activity, negative = inhibition” value is -2.06% (inactive). Same read-out and setting: the result for `CCCc1cc(C(N)=S)ccn1` reads -1.72% (inactive).

The values are drawn from PubChem BioAssay (NCATS).
